HPGD block – qHTS Assay for Inhibitors of HPGD (15-Hydroxyprostaglandin Dehydrogenase); 15-hydroxyprostaglandin dehydrogenase [NAD(+)] (Homo sapiens), P15428; purified HPGD, NADH fluorescence kinetic, PGE2 substrate; Potency, µM, usual class: inhibitors; actives 4.3% (n = 150,000)
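20 nM HPGD preincubated 15 min at room temperature with compound in 50 mM Tris-HCl pH 8, 0.01% Tween 20. Started with 1 mM NAD+ and 30 uM prostaglandin E2; NADH fluorescence (360/450 nm) read 5 times over 30-s intervals, last minus first.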
ALDH1A1 inh – qHTS Assay for Inhibitors of Aldehyde Dehydrogenase 1 (ALDH1A1); Aldehyde dehydrogenase 1A1 (Homo sapiens), P00352; Purified ALDH1A1, NADH fluorescence, propionaldehyde substrate; Potency, µM (titrated, usually from 75.3 µM), hits mostly inhibitors; actives 7.3% (n = 220,000)
Target sequence (P00352 whole entry, looked up): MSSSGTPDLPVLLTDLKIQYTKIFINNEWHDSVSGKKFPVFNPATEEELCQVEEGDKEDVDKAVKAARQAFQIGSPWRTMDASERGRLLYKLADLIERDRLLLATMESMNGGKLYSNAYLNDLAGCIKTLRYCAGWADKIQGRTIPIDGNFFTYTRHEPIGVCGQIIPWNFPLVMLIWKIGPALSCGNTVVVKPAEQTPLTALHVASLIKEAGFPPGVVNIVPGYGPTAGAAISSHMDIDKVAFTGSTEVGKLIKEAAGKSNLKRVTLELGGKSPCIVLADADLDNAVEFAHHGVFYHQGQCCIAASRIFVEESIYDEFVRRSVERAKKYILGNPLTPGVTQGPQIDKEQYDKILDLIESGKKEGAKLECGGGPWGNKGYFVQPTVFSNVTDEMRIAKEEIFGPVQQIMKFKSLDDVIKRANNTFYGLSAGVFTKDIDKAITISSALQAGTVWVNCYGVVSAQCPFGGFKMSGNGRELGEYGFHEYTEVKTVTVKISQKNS
ALOX12 inhib – qHTS Assay for Inhibitors of 12-hLO (12-human lipoxygenase) | Polyunsaturated fatty acid lipoxygenase ALOX12 (Homo sapiens), P18054 | purified 12-hLO, xylenol orange hydroperoxide absorbance | Potency, µM (highest dose often 57.1 µM), usual class: inhibitors | actives 0.12% (n = 150,000); active = well fitted inhibition curve with a large enough effect; inconclusive = small, poorly fitted or top-dose-only effect; note: nearly all actives have a fitted effect of over 55% in size
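Purified human 12hLO (150 nM final) was preincubated with compounds for 15 min at room temperature in 25 mM Hepes pH 7.0, 0.01% Triton X-100, then reacted with 40 uM arachidonic acid for 30 min. Hydroperoxide was detected with ferrous iron/xylenol orange.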
PNC inhibitor – High Content Assay for Compounds that inhibit the Assembly of the Perinucleolar Compartment. actives 3.1% (n = 140,000). PC3M PTB-GFP, PNC prevalence imaging, 16 h; active compounds read low. activity change (PNC), negative = inhibition, % at 10 µM;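 active = readout at or below -70, meaning at least 70% loss of cells showing the perinucleolar compartment, a nuclear body marking cancer cells; inconclusive = readout between -30 and a set limit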
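PC3M cells stably expressing PTB-GFP, 750–1000 cells/well, treated 16 h at 37 °C with compound (23 nl of library stock), in duplicate. After paraformaldehyde fixation and Hoechst stain, imaged at 20x; PNC prevalence scored by image analysis.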
LMNA splice mod – qHTS Assay for Modulators of Lamin A Splicing; Potency, µM (highest dose often 46.1 µM), most hits filed as inhibitors; actives 0.01% (n = 200,000); HeLa LMNA splicing GFP/RFP minigene ratio, 48 h; active = well fitted inhibition curve with a large enough effect in the signal ratio, with a control signal flat, not every such curve was filed as active; inconclusive = small, poorly fitted or top-dose-only effect, or effect the other way, or a change in a side signal; the % refers to the signal ratio
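Read-out is the ratio of GFP to DsRed2 object intensity, acquired by 488 nm laser-scanning cytometry on HeLa lamin A-EGFP minigene reporter cells. Compound incubation 48 hrs at 37 °C in Opti-MEM with 2% FBS; DMSO 0.5% final.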
Numbers stand for hits; 0 = inactive; ? = inconclusive; - = no result shown; [ ] = another dose, or the depositor's remark. This is a sample that favours compounds with a hit; in the whole collection about 10% have one here. Unless noted, calls come from the whole dose curve; as a rule, active = well fitted inhibition curve with a large enough effect (not every such curve was filed as active); inconclusive = small, poorly fitted or top-dose-only effect, or another doubt; inactive = no such curve, though single readings can be large or run the other way.

SMILES	HPGD block	ALDH1A1 inh	ALOX12 inhib	PNC inhibitor	LMNA splice mod
COc1ccc(C(C(=O)NC2CCCC2)N(CCN(C)C)C(=O)c2snc(C(N)=O)c2N)cc1 (stereo unspecified)	?	?	0	-114	0
COc1ccc(S(=O)(=O)N2CCN(C(=O)c3c(-c4ccccc4)noc3C)CC2)cc1	0	?	0	0	0
COc1ccc(S(=O)(=O)Nc2cc(C(=O)NC3CCCCCC3)ccc2N2CCOCC2)cc1	0	3.5µM	0	0	?
N#CCCSc1ccccc1NC(=O)c1ccc(S(=O)(=O)N2CCCC2)cc1	11µM	2.5µM	0	?	0
CCCCCCCCCCCCC/C=C/[C@@H](O)[C@H](CO)NC(=O)CCCCCCC	0	0	0	-	-
O=C(O)/C(=C\c1ccccc1)Cc1ccccc1	0	0[13.5 µM]	0[11.4 µM]	-	-
CCc1ccc(S(=O)(=O)NCc2ccc3c(c2)CCN3C(=O)c2ccc(C)cc2)cc1	-	-	-	-	0
Cc1cc(C(=S)N2CCOCC2)c(C)n1-c1ccc(Cl)cc1	28µM	22µM	0	0	?
CC1CCCN(C(=O)c2ccncc2)C1 (stereo unspecified)	0	0	0	?	0
CCOC(=O)c1c(NC(=O)c2cc3nc(-c4ccc(OC)cc4)cc(C(F)(F)F)n3n2)sc(C)c1C	-	-	-	-	0
CN1CCN(CC2(O)CCN(S(=O)(=O)c3ccc(Cl)cc3)CC2)CC1	-	0	-	-	-
COc1ccc(C(=O)CSC#N)cc1OC	-	1.3µM	-	-	0
COc1ccc(C2OC(=O)Cc3cc(OC)c(OC)cc32)cc1 (stereo unspecified)	-	0	-	-	?
COc1cc(/C=N/Nc2ncc(C(F)(F)F)cc2Cl)cc(OC)c1O	14.1µM	0	0	0	?
CCC/C(=N/NC(=O)c1cccc(Cl)c1)c1ccccc1	0	?	0	0	0
COCCCNC(=O)CCCN1C(=O)CCn2nc(-c3cn(C)c4ccccc34)cc21	-	-	-	-	0
C=CCOC(=O)C1=C[C@@H](C2CCCCC2)C[C@@H](OCc2ccc(CO)cc2)O1	-	1µM	-	-	-
Cc1ccc(C(c2sc3nc(-c4ccco4)nn3c2O)N2CCCC2)cc1 (stereo unspecified)	-	-	-	-	0
COc1ccccc1C(=O)N/C(=C/c1cccc([N+](=O)[O-])c1)C(=O)Nc1cccc(C(=O)O)c1	-	0	-	-	-
COc1ccccc1C(=O)Nc1cccc(C(=O)OCc2cc(=O)n3cc(C)sc3n2)c1	-	-	-	-	0
c1ccc2oc(C3=NNC(=NC4CC4)SC3)cc2c1	?	28µM	0	0	0
Cc1ccc(S(=O)(=O)N2CCN(C(=O)CSc3nc4ccccc4o3)C2)cc1	0	0	0	0	?
CCC(C)NC(=O)CCNS(=O)(=O)c1ccc(Br)cc1 (stereo unspecified)	0	0	0	-90	0
CCCC(=O)Nc1ccc(Cl)c(NC(=O)c2cccnc2)c1	0	0	0	?	0
Cc1ccc(C(=O)c2ccc(N3CCOCC3)c(F)c2)cc1	28µM	?	0	0	?
SMILES	HPGD block	ALDH1A1 inh	ALOX12 inhib	PNC inhibitor	LMNA splice mod
COc1ccc(CCNC(=O)Cn2cc(S(=O)(=O)Cc3cccc(Cl)c3)c3ccccc32)cc1OC	-	-	-	-	0
Cc1cc(C(=O)COC(=O)c2ccc(O)cc2)c(C)n1Cc1ccco1	0	7.9µM	0	0	0
NC(=O)c1c(N)sc2c1CCCC2	32µM	13µM	0	0	0
CCn1c(SCC(=O)N2CCN(c3ccc(Cl)cc3)CC2)nc2ccccc2c1=O	?	0	0	?	0
O=C(CSc1nc2cc(S(=O)(=O)N3CCOCC3)ccc2o1)Nc1c(F)cccc1F	-	4µM	-	-	-
Cc1ccc(S(=O)(=O)CCSc2n[nH]c(=O)n2-c2ccccc2)cc1	-	20µM	-	-	-
COc1ccccc1OCC(=O)NNC(=S)NC(=O)c1ccco1	0	28µM	0	?	?
CC(C)C(CC(=O)NCc1ccco1)c1ccco1 (stereo unspecified)	14µM	?	0	0	0
O=S(=O)(Nc1nc2ccccc2nc1Nc1ccc2c(c1)OCO2)c1ccc(F)cc1	-	0	0	-83.6	0
N=C(N)SCCSC(=N)N	0	0[13.5 µM]	0[11.4 µM]	-	-
N#Cc1ccccc1NC(=O)Nc1cccc(Cl)c1	0	?	0	?	0
OCCCNCc1ccncc1	0	0[13.5 µM]	0[11.4 µM]	-	-
CC(=O)Nc1nc(C)c(-c2csc(Nc3ccc(O)cc3)n2)s1	0	25µM	0	0	?
Cc1sc(C(C2C(=O)CC(C)(C)CC2=O)C2C(=O)CC(C)(C)CC2=O)cc1[N+](=O)[O-]	-	12.6µM	-	-	-
CC(c1ccccc1)n1cc(C(=O)NCCN2CCOCC2)nn1 (stereo unspecified)	0	0	0	0	0
Cc1cc(C)c2cc(CN(CCO)Cc3nnnn3Cc3ccccc3)c(=O)[nH]c2c1	0	5µM	0	0	0
O=[N+]([O-])c1cc(S(=O)(=O)Nc2cccc(C(F)(F)F)c2)ccc1-n1nnc2ccccc21	32µM	?	0	0	?
Cc1nc2cnc(N3CCOCC3)nc2n(C[C@H]2CCCO2)c1=O	-	?	-	-	0
CCC(C)Sc1nc2c(c(=O)[nH]c(=O)n2C)n1Cc1ccc(Cl)cc1 (stereo unspecified)	0	8.9µM	0	0	0
Cc1ccc(S(=O)(=O)c2nnn3c2nc(N2CCN(c4cccc(C)c4C)CC2)c2ccccc23)cc1C	-	-	-	-	0
COc1ccc(NC(=O)C2CCCN(c3ncnc4c3nc3n4CCCCC3)C2)c(OC)c1 (stereo unspecified)	-	-	-	-	0
O=C(C1CCN(S(=O)(=O)c2cnc[nH]2)CC1)N(CCc1ccccc1)Cc1ccccc1	-	0	-	-	0
O=C(NCc1ccco1)c1cnccn1	0	28µM	0	?	0
O=C1NN(c2ccccc2)C(=O)/C1=C/c1ccc(Sc2cccc3ccccc23)o1	18µM	0	0	0	?
COC(=O)NC(c1cccc(F)c1)[C@]1(C(C)=O)CCCC1=O (stereo partly specified)	-	0[13.5 µM]	-	-	-
CCCn1c(N2CCN(CC(=O)NCc3cccs3)CC2)nc2ccccc21	0	?	0	-87	?
CC(C)Sc1nnc(NC(=O)c2ccco2)s1	-	14µM	-	-	-
